Measurements published in the supplement of paper PMC11732987, “Enantioselective OTUD7B fragment discovery through chemoproteomics screening and high-throughput optimisation” (Communications Chemistry, 2025).

Experiments:
Test in all cases: log2 ratio of Biotin-Ahx-Ub-VS probe labelling (fragment/DMSO); higher = less target engagement (more negative = stronger competition), active = hit call of the paper (q ≤ 0.05, log2 ratio ≤ -1)
Conditions in all cases: compound concentration: 200 uM; treatment time: 3 h
USP34 = USP34 (UniProt Q70CQ2)
USP34, sequence (Q70CQ2 whole entry, the tested form may be a part): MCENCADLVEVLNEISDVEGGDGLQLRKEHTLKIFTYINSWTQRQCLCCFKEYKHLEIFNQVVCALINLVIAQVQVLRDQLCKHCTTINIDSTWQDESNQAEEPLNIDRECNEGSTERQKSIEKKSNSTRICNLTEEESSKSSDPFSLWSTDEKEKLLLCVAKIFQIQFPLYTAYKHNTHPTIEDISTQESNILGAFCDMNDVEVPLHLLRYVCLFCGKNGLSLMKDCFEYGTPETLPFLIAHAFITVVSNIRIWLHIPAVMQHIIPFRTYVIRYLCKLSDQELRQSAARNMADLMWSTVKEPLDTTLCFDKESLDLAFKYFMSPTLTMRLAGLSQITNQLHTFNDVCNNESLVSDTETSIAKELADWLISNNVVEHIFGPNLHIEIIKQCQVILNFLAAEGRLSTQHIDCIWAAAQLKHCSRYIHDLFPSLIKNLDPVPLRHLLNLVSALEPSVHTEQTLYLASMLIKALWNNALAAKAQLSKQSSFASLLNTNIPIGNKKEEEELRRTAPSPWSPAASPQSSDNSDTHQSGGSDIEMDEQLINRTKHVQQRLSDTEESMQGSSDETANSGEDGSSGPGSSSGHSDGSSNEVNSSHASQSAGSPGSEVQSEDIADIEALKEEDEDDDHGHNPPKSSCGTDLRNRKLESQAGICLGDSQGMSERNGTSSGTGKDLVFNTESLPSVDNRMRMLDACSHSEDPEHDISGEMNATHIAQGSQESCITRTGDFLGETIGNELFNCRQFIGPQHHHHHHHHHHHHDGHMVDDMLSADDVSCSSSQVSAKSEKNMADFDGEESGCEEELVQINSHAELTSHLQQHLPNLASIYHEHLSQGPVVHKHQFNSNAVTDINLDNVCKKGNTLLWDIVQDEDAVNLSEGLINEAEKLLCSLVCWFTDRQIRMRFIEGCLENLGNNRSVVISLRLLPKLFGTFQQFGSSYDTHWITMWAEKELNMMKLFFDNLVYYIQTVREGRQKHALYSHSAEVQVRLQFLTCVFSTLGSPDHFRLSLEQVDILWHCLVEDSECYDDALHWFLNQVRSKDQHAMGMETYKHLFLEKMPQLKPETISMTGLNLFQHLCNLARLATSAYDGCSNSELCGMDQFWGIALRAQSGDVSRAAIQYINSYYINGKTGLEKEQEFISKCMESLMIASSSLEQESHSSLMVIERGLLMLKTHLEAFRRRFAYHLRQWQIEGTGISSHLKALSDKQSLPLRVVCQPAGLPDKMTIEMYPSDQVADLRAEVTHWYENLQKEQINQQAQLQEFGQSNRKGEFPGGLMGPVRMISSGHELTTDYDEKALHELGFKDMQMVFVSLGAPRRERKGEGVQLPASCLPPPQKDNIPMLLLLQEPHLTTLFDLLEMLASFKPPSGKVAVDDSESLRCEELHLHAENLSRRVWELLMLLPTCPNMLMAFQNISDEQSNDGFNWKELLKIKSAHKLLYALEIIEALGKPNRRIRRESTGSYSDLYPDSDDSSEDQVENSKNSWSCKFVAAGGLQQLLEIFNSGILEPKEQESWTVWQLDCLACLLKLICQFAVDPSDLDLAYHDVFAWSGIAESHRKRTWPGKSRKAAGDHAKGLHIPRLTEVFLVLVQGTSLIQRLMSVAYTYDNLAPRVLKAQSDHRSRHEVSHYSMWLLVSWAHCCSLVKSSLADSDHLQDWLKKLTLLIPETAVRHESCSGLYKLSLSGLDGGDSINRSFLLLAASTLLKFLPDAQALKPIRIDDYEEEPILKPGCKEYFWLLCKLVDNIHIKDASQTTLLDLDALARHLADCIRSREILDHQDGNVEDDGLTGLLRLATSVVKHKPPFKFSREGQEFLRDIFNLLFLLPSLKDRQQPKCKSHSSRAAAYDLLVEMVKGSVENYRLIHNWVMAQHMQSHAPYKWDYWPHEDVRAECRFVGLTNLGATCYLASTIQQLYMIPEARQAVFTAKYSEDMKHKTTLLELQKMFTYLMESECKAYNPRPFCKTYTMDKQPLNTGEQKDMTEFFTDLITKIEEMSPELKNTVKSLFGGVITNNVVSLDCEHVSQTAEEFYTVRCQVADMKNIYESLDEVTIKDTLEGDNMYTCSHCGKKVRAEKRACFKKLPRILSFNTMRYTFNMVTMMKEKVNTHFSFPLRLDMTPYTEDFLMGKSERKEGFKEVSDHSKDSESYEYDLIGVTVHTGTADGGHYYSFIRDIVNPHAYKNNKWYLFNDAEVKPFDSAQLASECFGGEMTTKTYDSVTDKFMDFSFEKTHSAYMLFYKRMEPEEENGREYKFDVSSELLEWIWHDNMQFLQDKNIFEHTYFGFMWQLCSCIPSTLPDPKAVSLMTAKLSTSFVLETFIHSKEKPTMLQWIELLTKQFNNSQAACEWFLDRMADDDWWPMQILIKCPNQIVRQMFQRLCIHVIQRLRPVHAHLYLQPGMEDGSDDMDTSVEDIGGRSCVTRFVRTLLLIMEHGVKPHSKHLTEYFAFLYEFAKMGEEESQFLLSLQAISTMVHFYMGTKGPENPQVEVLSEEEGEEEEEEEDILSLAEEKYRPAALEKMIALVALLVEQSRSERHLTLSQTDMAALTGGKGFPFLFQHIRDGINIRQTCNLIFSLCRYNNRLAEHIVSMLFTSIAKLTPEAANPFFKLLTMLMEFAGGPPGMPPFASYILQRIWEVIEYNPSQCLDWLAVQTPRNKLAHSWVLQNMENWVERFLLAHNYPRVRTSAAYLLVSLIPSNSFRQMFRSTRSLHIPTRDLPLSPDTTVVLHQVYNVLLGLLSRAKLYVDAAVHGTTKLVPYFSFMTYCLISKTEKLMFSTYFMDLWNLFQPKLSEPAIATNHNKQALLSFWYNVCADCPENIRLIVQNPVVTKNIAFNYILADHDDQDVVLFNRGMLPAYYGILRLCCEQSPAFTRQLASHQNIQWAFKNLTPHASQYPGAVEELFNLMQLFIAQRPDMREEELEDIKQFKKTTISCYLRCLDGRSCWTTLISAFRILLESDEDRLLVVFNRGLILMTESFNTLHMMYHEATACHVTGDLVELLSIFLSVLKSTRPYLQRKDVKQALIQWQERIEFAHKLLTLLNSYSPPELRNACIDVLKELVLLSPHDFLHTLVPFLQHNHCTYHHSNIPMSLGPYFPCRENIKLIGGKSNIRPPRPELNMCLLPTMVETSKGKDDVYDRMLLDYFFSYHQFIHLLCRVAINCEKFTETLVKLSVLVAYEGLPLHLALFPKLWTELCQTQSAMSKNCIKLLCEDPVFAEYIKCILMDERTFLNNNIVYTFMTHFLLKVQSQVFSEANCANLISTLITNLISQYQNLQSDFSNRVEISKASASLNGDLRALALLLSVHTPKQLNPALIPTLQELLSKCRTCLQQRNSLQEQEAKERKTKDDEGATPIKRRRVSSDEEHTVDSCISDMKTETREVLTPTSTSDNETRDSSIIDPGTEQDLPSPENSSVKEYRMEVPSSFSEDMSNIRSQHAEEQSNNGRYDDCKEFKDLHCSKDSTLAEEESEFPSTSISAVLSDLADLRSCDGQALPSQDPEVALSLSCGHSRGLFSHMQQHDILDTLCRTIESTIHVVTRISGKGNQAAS
How it was run: (§1)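 Average log2 ratios of fragment over vehicle were obtained by unpaired t-test from global-median-normalised Spectronaut label-free quantities. Proteins with ≥2 unique peptides were included. HEK293T lysate (495 µg per sample) was treated in triplicate with fragment at 200 µM or vehicle for 3 h, then with Biotin-Ahx-Ub-VS at 0.5 µM final for 1 h, and labelled DUBs were NeutrAvidin-enriched and run by diaPASEF LC-MS/MS.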

USP36 = target: T1, USP36 (UniProt Q9P275)
T1 sequence (whole entry): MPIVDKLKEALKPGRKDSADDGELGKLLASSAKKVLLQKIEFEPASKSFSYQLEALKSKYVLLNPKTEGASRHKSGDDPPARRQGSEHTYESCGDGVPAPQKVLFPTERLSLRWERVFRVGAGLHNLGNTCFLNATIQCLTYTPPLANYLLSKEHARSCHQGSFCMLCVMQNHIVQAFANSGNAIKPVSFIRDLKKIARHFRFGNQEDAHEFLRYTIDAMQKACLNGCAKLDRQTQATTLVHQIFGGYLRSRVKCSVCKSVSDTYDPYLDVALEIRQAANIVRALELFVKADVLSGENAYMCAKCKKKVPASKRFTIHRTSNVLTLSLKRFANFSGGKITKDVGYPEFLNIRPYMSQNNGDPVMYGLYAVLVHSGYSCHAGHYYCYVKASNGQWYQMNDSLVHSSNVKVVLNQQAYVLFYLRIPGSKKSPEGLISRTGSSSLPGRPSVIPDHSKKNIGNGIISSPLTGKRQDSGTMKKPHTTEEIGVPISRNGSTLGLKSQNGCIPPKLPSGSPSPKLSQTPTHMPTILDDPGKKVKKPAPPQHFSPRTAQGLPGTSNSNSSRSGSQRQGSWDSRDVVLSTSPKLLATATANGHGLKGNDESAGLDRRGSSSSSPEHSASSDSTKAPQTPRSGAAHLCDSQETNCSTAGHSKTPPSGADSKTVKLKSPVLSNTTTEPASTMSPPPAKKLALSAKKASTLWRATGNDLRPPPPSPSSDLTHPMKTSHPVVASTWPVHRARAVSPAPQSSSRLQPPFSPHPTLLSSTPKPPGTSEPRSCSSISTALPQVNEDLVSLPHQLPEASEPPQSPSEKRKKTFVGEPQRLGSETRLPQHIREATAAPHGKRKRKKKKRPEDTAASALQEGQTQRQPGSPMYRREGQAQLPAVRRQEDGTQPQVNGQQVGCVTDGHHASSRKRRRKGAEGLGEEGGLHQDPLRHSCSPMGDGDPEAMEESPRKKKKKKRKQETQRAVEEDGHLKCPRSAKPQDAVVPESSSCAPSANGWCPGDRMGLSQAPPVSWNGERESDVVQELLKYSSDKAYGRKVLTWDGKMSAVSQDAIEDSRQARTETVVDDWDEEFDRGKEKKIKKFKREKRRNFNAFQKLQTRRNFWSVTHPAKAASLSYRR
How it was run: as §1

USP38 = target: T2, USP38 (UniProt Q8NB14)
T2 sequence (whole entry): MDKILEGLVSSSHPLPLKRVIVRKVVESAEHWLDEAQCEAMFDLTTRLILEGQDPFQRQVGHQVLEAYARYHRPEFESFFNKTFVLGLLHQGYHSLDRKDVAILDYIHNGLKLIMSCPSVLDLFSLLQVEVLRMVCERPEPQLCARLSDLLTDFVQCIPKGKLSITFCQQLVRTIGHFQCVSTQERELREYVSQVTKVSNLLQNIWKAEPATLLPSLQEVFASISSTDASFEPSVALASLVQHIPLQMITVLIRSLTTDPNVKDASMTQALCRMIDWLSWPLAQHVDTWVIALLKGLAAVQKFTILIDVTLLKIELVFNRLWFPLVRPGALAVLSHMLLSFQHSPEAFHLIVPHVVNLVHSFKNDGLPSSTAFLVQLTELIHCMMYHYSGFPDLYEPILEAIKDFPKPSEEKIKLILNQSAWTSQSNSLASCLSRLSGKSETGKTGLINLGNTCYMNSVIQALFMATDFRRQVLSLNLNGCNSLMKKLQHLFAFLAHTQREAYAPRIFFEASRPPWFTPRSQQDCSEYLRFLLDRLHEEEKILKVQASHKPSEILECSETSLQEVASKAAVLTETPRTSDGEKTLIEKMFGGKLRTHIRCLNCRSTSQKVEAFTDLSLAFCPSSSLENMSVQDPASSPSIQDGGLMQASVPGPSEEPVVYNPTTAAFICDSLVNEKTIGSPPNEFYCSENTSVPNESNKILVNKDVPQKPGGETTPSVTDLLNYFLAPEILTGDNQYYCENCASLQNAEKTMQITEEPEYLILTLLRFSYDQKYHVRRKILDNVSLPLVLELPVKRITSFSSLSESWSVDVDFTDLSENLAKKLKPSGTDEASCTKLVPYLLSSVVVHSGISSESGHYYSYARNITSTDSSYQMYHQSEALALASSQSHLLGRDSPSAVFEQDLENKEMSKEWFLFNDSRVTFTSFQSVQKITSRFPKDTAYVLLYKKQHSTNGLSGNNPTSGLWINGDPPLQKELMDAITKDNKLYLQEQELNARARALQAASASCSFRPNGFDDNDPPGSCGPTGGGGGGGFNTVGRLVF
How it was run: as §1

USP39 = target: T3, USP39 (UniProt Q53GS9)
T3 sequence (whole entry): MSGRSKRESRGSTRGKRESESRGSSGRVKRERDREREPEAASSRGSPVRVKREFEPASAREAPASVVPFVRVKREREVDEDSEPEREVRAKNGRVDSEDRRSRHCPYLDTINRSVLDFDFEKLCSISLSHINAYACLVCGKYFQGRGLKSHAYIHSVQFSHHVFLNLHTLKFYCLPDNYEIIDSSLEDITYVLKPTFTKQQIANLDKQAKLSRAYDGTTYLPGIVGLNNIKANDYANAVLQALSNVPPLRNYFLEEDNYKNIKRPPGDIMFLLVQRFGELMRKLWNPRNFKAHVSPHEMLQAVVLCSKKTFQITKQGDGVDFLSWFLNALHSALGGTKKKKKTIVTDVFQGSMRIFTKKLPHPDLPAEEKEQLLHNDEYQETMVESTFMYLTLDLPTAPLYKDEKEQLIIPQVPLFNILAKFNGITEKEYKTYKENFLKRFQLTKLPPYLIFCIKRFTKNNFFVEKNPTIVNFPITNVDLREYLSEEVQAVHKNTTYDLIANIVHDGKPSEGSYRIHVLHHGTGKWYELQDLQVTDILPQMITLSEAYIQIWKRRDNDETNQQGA
How it was run: as §1

USP4 = target: T4, USP4 (UniProt Q13107)
T4 sequence (whole entry): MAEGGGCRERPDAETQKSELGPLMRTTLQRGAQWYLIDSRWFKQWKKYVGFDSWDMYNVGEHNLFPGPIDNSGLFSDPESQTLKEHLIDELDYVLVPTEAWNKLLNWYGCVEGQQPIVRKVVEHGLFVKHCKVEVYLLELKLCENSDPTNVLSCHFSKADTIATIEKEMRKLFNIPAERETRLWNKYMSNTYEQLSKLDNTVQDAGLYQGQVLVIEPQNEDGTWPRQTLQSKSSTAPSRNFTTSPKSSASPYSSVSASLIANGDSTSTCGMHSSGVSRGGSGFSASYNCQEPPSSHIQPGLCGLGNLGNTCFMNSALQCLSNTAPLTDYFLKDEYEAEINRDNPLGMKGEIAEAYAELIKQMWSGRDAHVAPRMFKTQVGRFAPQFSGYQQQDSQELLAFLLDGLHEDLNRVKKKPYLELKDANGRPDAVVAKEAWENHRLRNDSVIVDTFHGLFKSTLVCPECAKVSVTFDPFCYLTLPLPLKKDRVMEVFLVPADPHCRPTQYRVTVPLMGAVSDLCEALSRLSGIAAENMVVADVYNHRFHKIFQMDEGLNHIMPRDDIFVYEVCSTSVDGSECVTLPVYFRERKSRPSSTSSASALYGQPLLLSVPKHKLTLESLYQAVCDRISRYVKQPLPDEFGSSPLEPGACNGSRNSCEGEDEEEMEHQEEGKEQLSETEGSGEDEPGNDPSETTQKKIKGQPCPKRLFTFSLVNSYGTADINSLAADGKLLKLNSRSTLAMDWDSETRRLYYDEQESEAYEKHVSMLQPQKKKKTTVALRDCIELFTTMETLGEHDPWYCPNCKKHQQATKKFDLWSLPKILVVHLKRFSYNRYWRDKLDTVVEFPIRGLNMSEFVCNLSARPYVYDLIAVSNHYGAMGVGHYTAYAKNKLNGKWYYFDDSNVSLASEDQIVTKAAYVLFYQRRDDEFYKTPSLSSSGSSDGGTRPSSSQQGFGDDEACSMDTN
How it was run: as §1

Measured: log2 ratio of Biotin-Ahx-Ub-VS probe labelling

Cl.O=C(CCl)NCCc1ncc(F)cc1F
inactive: USP34 -0.216 | USP36 -0.308 | USP38 -0.203 | USP39 -0.202 | USP4 0.0209
